A short description of experiment [1]: qHTS Assay for Lipid Storage Modulators (AID 1519; calls by dose curve; further: potency means the concentration at half of the fitted maximal effect; on activity change, negative = inhibition: on the % scale 0 is the no-effect control and ±100 the full control effect). The following applies: Drosophila S3 cells, BODIPY lipid droplet/cell ratio, laser cytometry, cells loaded with oleic acid. A digest of the protocol:
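Cells seeded at 5,000 per well were treated with compounds over a concentration series and loaded with oleic acid (400 uM, as added). Lipid droplet fluorescence (488 nm excitation, 500-530 nm channel) was read by laser-scanning cytometry and normalized to 20 uM Triacsin C.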
(Quantitative high-throughput screening tests each substance at several concentrations.)

Experiment [2] addresses Cytochrome P450 3A4 (Homo sapiens) (UniProt P08684). The experiment is described as follows: qHTS Assay for Inhibitors and Substrates of Cytochrome P450 3A4 (AID 884). Further: nearly all actives have a fitted effect of over 50% in size. Further: potency means the concentration at half of the fitted maximal effect. The settings on record: recombinant CYP3A4, Luciferin-PPXE luminescence; series mostly up to 57.1 µM. In outline:
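Luminescent readout of luciferin produced by CYP3A4 (20 nM) dealkylation of Luciferin-PPXE, 25 uM (its KM). NADPH-driven reaction ran 60 min at RT after 10 min compound preincubation; data scaled to 57 uM ketoconazole as 100% inhibition.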

Experiment [3] has the same target. The experiment is described as follows: qHTS Assay for Activators of Cytochrome P450 3A4 (AID 885). Further: nearly all actives have a fitted effect of over 65% in size. The following applies: recombinant CYP3A4, Luciferin-PPXE luminescence, 60 min; series mostly up to 57.1 µM. A digest of the protocol: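 Activators are scored by enhanced luminescence from CYP3A4 conversion of luciferin-PPXE (25uM, equal to KM) to luciferin, after 60 min at RT with an NADPH-regenerating system.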

The nature of experiment [4]: Confirmation and Secondary Assay for Modulators of Hemoglobin Beta Chain Splicing at IVS2 654 locus (AID 910).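 Further: HeLa cells stably carrying EGFP split by mutant beta-globin IVS2-654 intron; % of control where 0% means no effect.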 The settings on record: HeLa EGFP-654 splicing reporter, GFP fluorescence, 48 h; series mostly up to 46.1 µM. In outline:
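HeLa cells stably expressing EGFP interrupted by β-globin IVS2-654 intron, seeded overnight in Opti-MEM/2% FCS, then treated 2 days at 37 °C. Restored splicing read as total peak GFP intensity per well by laser scanning cytometry (488 nm excitation, 500–520 nm emission); 500 nM antisense PNA as control.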

Experiment [5] is described as follows: Confirmation and Secondary Assay for Modulators of Hemoglobin Beta Chain Splicing at IVS2 705 locus (AID 930).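 Further: HeLa cells stably expressing the EGFP-705 splicing reporter; GFP fluorescence per well restored by corrected splicing of the IVS2-705 intron in EGFP; % of control where 0% means no effect.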 The following applies: HeLa EGFP-705 splicing reporter, GFP fluorescence, 48 h; series mostly up to 46.1 µM. A digest of the protocol:
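Stable HeLa line with EGFP disrupted by mutant beta-globin intron 2 (705). Overnight attachment, then 2 days of compound at 37C, 5% CO2. Signal: peak GFP intensity summed over objects 5-250 µm.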

Experiment [6] addresses Ubiquitin carboxyl-terminal hydrolase 1 (Homo sapiens) (UniProt O94782). The experiment is described as follows: Inhibitors of USP1/UAF1: Pilot qHTS (AID 504865). Further: nearly all actives have a fitted effect of over 35% in size. Further: potency means the concentration at half of the fitted maximal effect. The settings on record: purified USP1/UAF1, Ub-rhodamine cleavage fluorescence; series mostly up to 114 µM. A digest of the protocol: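 Kinetic fluorescence assay: 1nM USP1/UAF1, 15 min compound preincubation, then 150nM Ub-Rho; 480/540 nm.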

Experiment [7] has as its target Cytochrome P450 1A2 (Homo sapiens) (UniProt P05177). The experiment is described as follows: p450-cyp1a2 (AID 410; calls by dose curve; further: potency means the concentration at half of the fitted maximal effect). The settings on record: recombinant CYP1A2, luciferin-ME demethylation, luminescence; series mostly up to 25.6 µM. In outline: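 Luminescent demethylation readout: Luciferin-ME (100uM, equal to Km) turned over by 20nM CYP1A2 for 60 min at room temperature after NADPH regeneration addition, following 10 min compound preincubation. Normalization used 57 uM furafylline as full inhibition.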

Experiment [8] addresses Glucocorticoid receptor (Homo sapiens) (UniProt P04150). Briefly: GR-GFP Redistribution (AID 450;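 active means compounds whose dose series gives a full or clear partial fitted curve of increased nuclear translocation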; further: potency means the concentration at half of the fitted maximal effect). The following applies: U2OS GR-GFP nuclear translocation, laser cytometry, 2 h.
Experiment [9] shares this target. The experiment is described as follows: GR-EFC Redistribution (AID 451; calls by dose curve; further: potency means the concentration at half of the fitted maximal effect). The following applies: CHO-K1 GR-EFC translocation, beta-gal luminescence, 2 h. A digest of the protocol: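 CHO-K1 cells expressing nuclear EA and GR-ED fragments of b-gal; compounds titrated up to 46 uM final, 2 h at 37 C. GR nuclear translocation read as complemented b-gal luminescence after 1 h RT detection.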

Experiment [10] deals with Mitogen-activated protein kinase 10 (Mus musculus) (UniProt Q61831). The experiment is described as follows: JNK3 AlphaScreen Assay (AID 530; active means well fitted curve in either direction with a large enough effect, not every such curve was filed as active;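 further: kinase came from lysate of stimulated human HepG2 cells; signal reports phosphorylation of biotinylated GST-cJun 1-79 at Ser73 with 10 µM ATP; on the % scale 0 is the no-effect control and ±100 the full control effect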). The settings on record: JNK3 lysate, c-Jun phosphorylation; series mostly up to 57.1 µM. A digest of the protocol:
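Activity was read by AlphaScreen after JNK3-containing HepG2 lysate (cytokine pre-activated) phosphorylated biotinylated GST-cJun with 10 uM ATP at room temperature. Phospho-Ser73 cJun antibody with Protein-A acceptor beads provided detection.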
Background: Bead proximity is the source of the signal in Alpha formats.

Experiment [11] deals with 3',5'-cyclic-AMP phosphodiesterase 4B (Homo sapiens) (UniProt Q07343). Briefly: qHTS Assay for Inhibitors of PDE-IV (AID 607; active means well fitted activation curve with a large enough effect in the main read-out, with a control signal flat, not every such curve was filed as active; further: % of control where 0% means no effect). The following applies: HEK293 ACTOne CNG channel cells, membrane potential fluorescence; series mostly up to 22.9 µM. A digest of the protocol:
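The readout is membrane depolarisation from a cAMP-sensing CNG channel, detected with a potential dye at ex 535/em 590. Cells were HEK293-derived (endogenous PDE-IV) at 1000 cells/well, titrated up to 22.9 uM final.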

Experiment [12] can be described thus: AP1 Signaling Pathway (AID 357; active means well fitted curve in either direction with a large enough effect, not every such curve was filed as active;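 further: ME-180 reporter cells stimulated with EGF at its EC50 level; on the % scale 0 is the no-effect control and ±100 the full control effect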). The settings on record: ME-180 AP-1-bla reporter, EGF-induced, beta-lactamase ratio, 5 h; series mostly up to 17.2 µM. In outline: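 A ratiometric CCF4 readout (405 nm excitation; 460 and 530 nm emission) quantified AP-1-driven beta-lactamase in ME-180 cells after 5 h with compound and EC50 EGF; AC50 values were derived for activators and inhibitors.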

A short description of experiment [13]: Stat Signaling Pathway (AID 446; active means well fitted curve in either direction with a large enough effect, not every such curve was filed as active;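 further: ME-180 cervical cancer cells given 40 pM IL-6 alongside compound; SIE-controlled beta-lactamase reporter measured as 460/530 nm FRET emission ratio; on the % scale 0 is the no-effect control and ±100 the full control effect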). The following applies: ME-180 (cervical carcinoma) SIE beta-lactamase reporter, IL-6 stimulated, 5 h; series mostly up to 17.2 µM. In outline: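 Emission at 460 and 530 nm (excitation 405 nm) reports SIE-controlled beta-lactamase in ME-180 cells. Cells received compound with 40 pM IL-6 for 5 hrs at 37 C; data scaled between 300 pM IL-6 and 125 nM JAK-inhibitor controls.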

For experiment [14], the target named is Luciferin 4-monooxygenase (Photinus pyralis) (UniProt P08659). The experiment is described as follows: Biochemical firefly luciferase enzyme assay for NPC (AID 624030).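 Further: purified P. pyralis luciferase at 10 nM with luciferin and ATP substrate; 0% = DMSO and -100% = full luciferase inhibition by PTC124 control; nearly all actives have a fitted effect of over 70% in size.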 The settings on record: purified P. pyralis luciferase, luminescence, 5 min; series mostly up to 58.6 µM. In outline:
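Purified P. pyralis luciferase at 10 nM in 50 mM Tris Acetate (final), luminescence read within 5 minutes of enzyme addition to compounds. Activity normalised to PTC124 versus DMSO; concentration-response curves classed by r2, magnitude and activity.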

Experiment [15] can be described thus: qHTS profiling for inhibitors of Plasmodium falciparum proliferation (AID 504749).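 Further: 0% = DMSO vehicle and full inhibition = artemisinin control; nearly all actives have a fitted effect of over 60% in size.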 The settings on record: P. falciparum in erythrocytes, SYBR Green DNA, 72 h, at 28.7 µM (top of the series). A digest of the protocol: (§1)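 Each compound contacts P. falciparum-infected red blood cells for 72 h at 37 C; lysis buffer (Tris, EDTA, saponin, Triton X, SYBR Green I) is added and fluorescence measured next morning; values normalized to controls.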

A further experiment concerns C2A. The description is as above. The following applies: P. falciparum in erythrocytes, SYBR Green DNA, 72 h; series mostly up to 28.7 µM. In outline: as §1
The next experiment has as its system CP185. Described as above. The settings on record: P. falciparum in erythrocytes, SYBR Green DNA, 72 h; series mostly up to 28.7 µM. A digest of the protocol:
as §1

The test system of another experiment is FAB9. The description is as above. The following applies: P. falciparum in erythrocytes, SYBR Green DNA, 72 h; series mostly up to 28.7 µM. In outline: as §1
[16] abbreviates: measured here: cell count channel max response.
Where [17] appears, read: measured here: lipid channel max response.

Values joined by “and” are separate entries in the source; they are usually repeats but may differ in a detail not shown here. Equal values may be shown once. Results filed as inconclusive are left out. The source holds several records for some structures; these can differ, active in one and inactive in another. Active and inactive are the calls of the source. Unless noted, the call rests on the fitted dose curve; in most records, active means well fitted curve in the direction sought with a large enough effect; inconclusive means small, poorly fitted or top-dose-only effect, or another doubt; inactive means no such curve, though single readings can be large; an effect the other way counts as inactive or inconclusive.

Cytochrome P450 1A2 (Homo sapiens), sequence (P05177 whole entry, looked up): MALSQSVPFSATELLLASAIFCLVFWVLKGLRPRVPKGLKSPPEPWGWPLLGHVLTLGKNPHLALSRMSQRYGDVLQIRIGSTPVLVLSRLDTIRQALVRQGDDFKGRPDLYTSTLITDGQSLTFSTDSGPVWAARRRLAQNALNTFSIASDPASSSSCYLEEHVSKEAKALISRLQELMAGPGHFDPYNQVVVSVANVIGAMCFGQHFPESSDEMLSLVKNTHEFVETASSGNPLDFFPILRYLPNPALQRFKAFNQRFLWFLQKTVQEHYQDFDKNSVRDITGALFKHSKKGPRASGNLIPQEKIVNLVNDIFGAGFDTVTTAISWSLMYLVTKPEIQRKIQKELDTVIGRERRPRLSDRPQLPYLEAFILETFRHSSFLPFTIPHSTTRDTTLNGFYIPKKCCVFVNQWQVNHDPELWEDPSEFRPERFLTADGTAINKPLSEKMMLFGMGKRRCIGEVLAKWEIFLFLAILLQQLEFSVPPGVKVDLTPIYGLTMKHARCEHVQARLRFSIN
Ubiquitin carboxyl-terminal hydrolase 1 (Homo sapiens), sequence (O94782 whole entry, looked up): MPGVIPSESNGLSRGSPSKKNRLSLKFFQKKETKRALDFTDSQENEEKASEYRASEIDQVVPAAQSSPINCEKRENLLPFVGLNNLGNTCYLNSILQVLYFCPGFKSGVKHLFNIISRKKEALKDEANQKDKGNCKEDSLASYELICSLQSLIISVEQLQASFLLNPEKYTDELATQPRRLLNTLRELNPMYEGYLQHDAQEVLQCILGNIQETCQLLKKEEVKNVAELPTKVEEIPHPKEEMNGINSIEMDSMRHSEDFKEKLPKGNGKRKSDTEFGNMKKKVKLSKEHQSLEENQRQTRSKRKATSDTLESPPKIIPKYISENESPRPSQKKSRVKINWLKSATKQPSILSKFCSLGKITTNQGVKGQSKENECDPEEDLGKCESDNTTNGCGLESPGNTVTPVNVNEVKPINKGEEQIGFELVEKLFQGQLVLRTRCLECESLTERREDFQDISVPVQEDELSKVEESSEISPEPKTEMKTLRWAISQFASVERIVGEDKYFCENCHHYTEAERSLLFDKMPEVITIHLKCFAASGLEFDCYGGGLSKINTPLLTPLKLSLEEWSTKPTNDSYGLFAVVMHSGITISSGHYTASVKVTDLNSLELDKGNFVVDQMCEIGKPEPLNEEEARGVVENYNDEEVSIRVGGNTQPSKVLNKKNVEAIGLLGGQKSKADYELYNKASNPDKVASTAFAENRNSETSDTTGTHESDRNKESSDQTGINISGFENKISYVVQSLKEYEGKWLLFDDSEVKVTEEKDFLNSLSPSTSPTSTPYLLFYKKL
Glucocorticoid receptor (Homo sapiens), sequence (P04150 whole entry, looked up, the tested form may be a part): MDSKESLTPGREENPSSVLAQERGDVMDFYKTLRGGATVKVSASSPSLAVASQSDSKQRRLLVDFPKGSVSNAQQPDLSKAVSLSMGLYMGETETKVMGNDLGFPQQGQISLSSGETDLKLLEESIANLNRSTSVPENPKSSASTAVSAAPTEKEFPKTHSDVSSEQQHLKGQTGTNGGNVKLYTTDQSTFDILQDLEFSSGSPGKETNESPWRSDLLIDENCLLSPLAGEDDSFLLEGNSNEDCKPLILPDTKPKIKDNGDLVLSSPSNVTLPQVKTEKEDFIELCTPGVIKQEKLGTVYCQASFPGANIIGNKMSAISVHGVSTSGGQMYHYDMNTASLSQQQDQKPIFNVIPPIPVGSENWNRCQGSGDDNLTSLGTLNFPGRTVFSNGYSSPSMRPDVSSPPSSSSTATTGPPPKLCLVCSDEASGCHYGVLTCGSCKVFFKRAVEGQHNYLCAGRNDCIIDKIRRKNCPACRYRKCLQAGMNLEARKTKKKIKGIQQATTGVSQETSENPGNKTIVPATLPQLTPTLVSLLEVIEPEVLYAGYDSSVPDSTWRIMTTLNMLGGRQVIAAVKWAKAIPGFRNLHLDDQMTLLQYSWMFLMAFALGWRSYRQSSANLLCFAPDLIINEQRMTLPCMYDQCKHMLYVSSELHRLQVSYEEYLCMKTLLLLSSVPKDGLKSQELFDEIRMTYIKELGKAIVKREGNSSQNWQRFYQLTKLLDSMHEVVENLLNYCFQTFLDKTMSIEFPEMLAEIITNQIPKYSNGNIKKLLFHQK
Cytochrome P450 3A4 (Homo sapiens), sequence (P08684 whole entry, looked up): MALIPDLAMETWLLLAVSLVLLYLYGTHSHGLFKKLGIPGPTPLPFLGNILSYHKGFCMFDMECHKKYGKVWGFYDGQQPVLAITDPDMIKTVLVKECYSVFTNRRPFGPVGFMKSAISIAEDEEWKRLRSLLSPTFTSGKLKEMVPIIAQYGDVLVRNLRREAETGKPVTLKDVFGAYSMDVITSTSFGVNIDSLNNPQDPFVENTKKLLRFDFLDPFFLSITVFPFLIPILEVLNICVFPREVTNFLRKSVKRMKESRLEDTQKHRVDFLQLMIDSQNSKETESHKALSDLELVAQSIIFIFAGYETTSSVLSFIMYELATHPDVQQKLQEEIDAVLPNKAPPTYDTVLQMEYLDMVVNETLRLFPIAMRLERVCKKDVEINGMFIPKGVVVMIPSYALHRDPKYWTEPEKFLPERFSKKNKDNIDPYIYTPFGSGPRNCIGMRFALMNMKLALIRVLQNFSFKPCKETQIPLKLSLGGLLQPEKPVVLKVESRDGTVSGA
3',5'-cyclic-AMP phosphodiesterase 4B (Homo sapiens), sequence (Q07343 whole entry, looked up): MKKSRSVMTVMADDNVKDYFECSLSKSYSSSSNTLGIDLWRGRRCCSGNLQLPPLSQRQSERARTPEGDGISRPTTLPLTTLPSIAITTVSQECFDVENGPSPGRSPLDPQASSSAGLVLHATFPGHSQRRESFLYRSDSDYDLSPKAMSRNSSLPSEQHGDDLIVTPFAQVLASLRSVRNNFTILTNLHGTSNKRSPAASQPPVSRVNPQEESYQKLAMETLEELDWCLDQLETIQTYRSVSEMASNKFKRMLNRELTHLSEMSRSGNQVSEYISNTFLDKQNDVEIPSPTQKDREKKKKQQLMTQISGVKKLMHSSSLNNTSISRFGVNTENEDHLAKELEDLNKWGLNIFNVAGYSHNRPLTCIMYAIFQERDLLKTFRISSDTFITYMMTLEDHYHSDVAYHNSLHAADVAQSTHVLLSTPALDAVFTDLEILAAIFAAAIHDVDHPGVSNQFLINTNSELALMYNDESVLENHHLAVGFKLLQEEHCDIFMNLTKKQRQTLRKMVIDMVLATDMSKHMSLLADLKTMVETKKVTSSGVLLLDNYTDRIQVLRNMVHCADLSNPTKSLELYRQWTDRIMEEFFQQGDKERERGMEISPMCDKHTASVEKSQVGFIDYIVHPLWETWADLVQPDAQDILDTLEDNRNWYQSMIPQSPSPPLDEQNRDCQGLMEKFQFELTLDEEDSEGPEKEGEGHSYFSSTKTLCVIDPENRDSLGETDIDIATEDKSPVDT
Luciferin 4-monooxygenase (Photinus pyralis), sequence (P08659 whole entry, looked up): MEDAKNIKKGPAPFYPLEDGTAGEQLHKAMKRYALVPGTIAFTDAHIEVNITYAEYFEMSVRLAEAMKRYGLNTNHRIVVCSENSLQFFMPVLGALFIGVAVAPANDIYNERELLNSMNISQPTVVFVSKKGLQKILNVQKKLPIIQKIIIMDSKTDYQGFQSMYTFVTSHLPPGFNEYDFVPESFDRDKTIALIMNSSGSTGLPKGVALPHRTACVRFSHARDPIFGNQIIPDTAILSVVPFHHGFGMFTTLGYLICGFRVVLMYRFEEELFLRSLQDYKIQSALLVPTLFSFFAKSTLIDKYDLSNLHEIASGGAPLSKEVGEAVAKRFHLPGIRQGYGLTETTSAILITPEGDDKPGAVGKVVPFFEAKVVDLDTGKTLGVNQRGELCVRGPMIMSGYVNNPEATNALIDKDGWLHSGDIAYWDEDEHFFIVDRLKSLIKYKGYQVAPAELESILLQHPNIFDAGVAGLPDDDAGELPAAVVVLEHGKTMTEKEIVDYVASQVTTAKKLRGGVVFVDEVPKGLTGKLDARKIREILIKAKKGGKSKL

In the case of `CCCN1CCc2cccc3c2C1Cc1ccc(O)c(O)c1-3` (stereo not drawn), the activity change, negative = inhibition in [1] (at 57.5 µM (top of the series)) is 1.73% (inactive). For the same compound, the max response in experiment [1] (setting [16]) was -26.8%; in [1] (setting [17]) it was -25.9%.

Regarding `ClC(Cl)=C(c1ccc(Cl)cc1)c1ccc(Cl)cc1`, the Potency result in experiment [2] was “inactive and 7.94 µM (active)”. Also, the Potency entry in experiment [3], in [4], in [5] and in [6] was “inactive” throughout. The activity change, negative = inhibition in experiment [1] (at 57.5 µM (top of the series)) was 9.37% (inactive). The results for the max response in experiment [1] (setting [16]) and in [1] (setting [17]) were 14.6% and 26.1%, respectively.

With `Cc1nnc2ccc(-c3cccc(C(F)(F)F)c3)nn12`, the Potency in experiment [7] is 0.0794 µM (active); in experiment [8] it was > 46 µM (inactive); in experiment [9] it was > 46 µM (inactive). For the same compound, the compound was called inactive in experiment [10]. For the same compound, the Potency entry in experiment [11], in experiment [3] and in experiment [6] was “inactive” in each case.

Consider `CCCN(C/C=C\I)[C@@H]1CCc2ccc(O)cc2C1`, for which the Potency was 25.1 µM (active) in experiment [7], > 46 µM (inactive) in [8] and > 46 µM (inactive) in experiment [9].

In the case of `C=C(C)C1Cc2c(ccc3c(=O)c4c(oc23)COc2cc(OC)c(OC)cc2-4)O1` (stereo not drawn), the Potency result in experiment [2] and in experiment [5] was “inactive” in each case.

For the compound `CC(=O)OC1CC2C(C)(C)C(=O)C=C[C@]2(C)C2CC[C@]3(C)C(=CC(=O)OC3c3ccoc3)[C@]12C` (stereo partly drawn), in [2], the Potency was 15.8 µM (active). The Potency result in experiment [3], in [4] and in [5] was “inactive” in each case. Moreover, the activity change, negative = inhibition in experiment [1] (at 57.5 µM (top of the series)) was -3.77% (inactive). The max response in [1] (setting [16]) is 5.48%; in experiment [1] (setting [17]) it was 6.78%.

In the case of `CCC1CN2CCc3cc(OC)c(OC)cc3C2CC1CC1NCCc2cc(OC)c(OC)cc21` (stereo not drawn), the activity change, negative = inhibition in experiment [1] (at 57.5 µM (top of the series)) is 7.1% (inactive). Moreover, the max response in [1] (setting [16]) is -0.174%; in experiment [1] (setting [17]), 8%.

As to `C=CCc1ccc(OC)cc1`, the result in [10] was inactive. Besides, the Potency result in [3], in experiment [4], in [5] and in experiment [6] was “inactive” in each case. Further, in [1] (at 57.5 µM (top of the series)), the activity change, negative = inhibition was 1.63% (inactive). Further, the max response stood at 21.3% in experiment [1] (setting [16]) and 23.9% in experiment [1] (setting [17]).

As for `O=C(NC[C@@H]1CCCCN1)c1cc(OCC(F)(F)F)ccc1OCC(F)(F)F`, in [1] (at 25.7 µM (top of the series)), the activity change, negative = inhibition was -0.787% (inactive). Besides, the max response in experiment [1] (setting [16]) was -18.7%; in [1] (setting [17]) it was -19.7%.

Turning to `O=C(Nc1cccc(F)c1)N1CCCC2(CCN(C(=O)Oc3ccccc3)CC2)C1`, the outcome in experiment [12], in experiment [13] and in experiment [10] was inactive. Moreover, the Potency in [7] was 10 µM (active); in experiment [9], > 46 µM (inactive). In addition, the Potency entry in experiment [3] was “inactive”.

Turning to `O=C1C=CC(=O)c2c(O)cccc21`, the Potency entry in experiment [3], in [4] and in [5] was “inactive” each time. Further, the activity change, negative = inhibition in experiment [1] (at 57.5 µM (top of the series)) was 10.3% (inactive). Further, the max response in experiment [1] (setting [16]) is -12.3%; in [1] (setting [17]) it was -1.73%. The Potency in experiment [6] is 8.91 µM (active).

As for `C[C@]12CC[C@H](O)CC1=CCC1C2CC[C@]2(C)C(=O)CC[C@@H]12` (stereo partly drawn), the activity change, negative = inhibition in experiment [1] (at 57.5 µM (top of the series)) was 0.778% (inactive). Further, the max response in experiment [1] (setting [16]) was -17.2%; in experiment [1] (setting [17]), -14.9%. The Potency result (in experiment [6]; in [14]; in the experiment with C2A; with CP185; with FAB9) was “inactive” in each case. In addition, the activity, negative = inhibition was 7.06% (inactive) in [15] (parasite line A) and 19% (inactive) in [15] (parasite line B).

As to `C[C@H](CCC(=O)O)[C@H]1CC[C@@H]2[C@H]3CC[C@H]4C[C@@H](O)CC[C@@]4(C)[C@H]3CC[C@]21C`, in experiment [1] (at 25.7 µM (top of the series)), the activity change, negative = inhibition was 2.39% (inactive). For the same compound, the max response in experiment [1] (setting [16]) was -11.2%; in [1] (setting [17]) it was -8.48%.

On to `CNCC[C@@H](Oc1ccc(C(F)(F)F)cc1)c1ccccc1`, for which the activity change, negative = inhibition in [1] (at 57.5 µM (top of the series)) was 1.23% (inactive). Also, the max response in experiment [1] (setting [16]) was -30.3%; in [1] (setting [17]) it was -28.9%.

Take `O=C(Oc1ccccc1)N1CCC[C@@]2(CCN(Cc3cc(C(F)(F)F)cc(C(F)(F)F)c3)C2)C1`: the result in experiment [13] and in [10] was inactive. Further, the Potency in experiment [9] is > 46 µM (inactive). Further, the Potency result in experiment [11] was “inactive”.

Regarding `COP(=S)(OC)Oc1ccc([N+](=O)[O-])cc1`, the compound was called inactive in [10]. Moreover, the Potency result in experiment [3] and in [5] was “inactive” each time. The Potency in experiment [1] is 22.4 µM (active). Moreover, the max response in [1] (setting [16]) is 19.5%; in [1] (setting [17]), -54.1%.

Source of the values: PubChem BioAssay (NCATS).
